HePTP inhibitor = human HePTP phosphatase inhibition; inhibition, % at 20 µM; AID 521; hit rate 0.64% among 110,000; P35236; recombinant HePTP phosphatase activity, OD absorbance; in the data active = inhibition above about 50%
Target sequence (P35236 whole entry, looked up): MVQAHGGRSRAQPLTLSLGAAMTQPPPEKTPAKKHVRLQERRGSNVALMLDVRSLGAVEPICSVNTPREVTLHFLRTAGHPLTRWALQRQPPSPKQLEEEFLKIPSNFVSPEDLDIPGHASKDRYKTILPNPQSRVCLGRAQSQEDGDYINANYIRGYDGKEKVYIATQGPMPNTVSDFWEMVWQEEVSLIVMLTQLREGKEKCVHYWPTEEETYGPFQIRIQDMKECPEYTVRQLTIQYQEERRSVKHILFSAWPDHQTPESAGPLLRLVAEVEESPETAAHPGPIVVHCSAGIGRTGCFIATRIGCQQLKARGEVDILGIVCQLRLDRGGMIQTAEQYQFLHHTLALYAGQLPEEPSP
Cdc25B inh = inhibitors of human Cdc25B phosphatase | P30305 | recombinant Cdc25B, OMFP fluorescence Ex485/Em525 | inhibition, %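 (compounds tested at 10 µM final in the well)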 | hit rate 0.1% among 65,000 | AID 368; in the data active = inhibition above about 50%
PLAP activator = human PLAP activation | activation fold at 20 µM | hit rate 1.2% among 96,000 | purified PLAP enzyme, luminescent substrate read-out; active compounds read high | P05187 | AID 696; in the data active = activation fold above about 2
DUSP1 inh = inhibitors of human MKP-1 phosphatase. hit rate 0.15% among 65,000. inhibition, %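 (compounds tested at a single concentration somewhere between 10 and 100 µM)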. AID 374. P28562. recombinant MKP-1, OMFP hydrolysis fluorescence;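 active = inhibition above about 50%, limit read from the data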
BAP1 block = inhibitors of human BAP1 deubiquitinase | Q92560 | calls only at 20 µM | hit rate 0.48% among 72,000 | recombinant BAP1, Ub-AMC hydrolysis fluorescence kinetic; active compounds read low;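 active = activity remaining at or below 50% of control, provided the compound also passes the data quality filters; inactive = the rest, including low values that fail the filters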
Of the large screens only hits and unclear results are named; the others gave an inactive call; ! = not active in a repeat. Shown are actives, neighbours in structure and some others; about 1.4% of the full set was active somewhere.

C=CCN1C(=O)/C(=C\c2ccc(-c3ccc(Br)cc3)o2)C(=O)NC1=S	HePTP inhibitor 100 (no result: Cdc25B inh, PLAP activator, DUSP1 inh, BAP1 block)
CCOC(=O)c1csc(Nc2nc3ccc(F)cc3s2)n1	none
O=C1NC(=O)N(c2ccccc2F)C(=O)/C1=C/c1ccc(I)o1	HePTP inhibitor 67 (no result: Cdc25B inh, PLAP activator, DUSP1 inh, BAP1 block)
COc1ccc(N(CC(=O)Nc2cccc(C)c2)S(C)(=O)=O)c(OC)c1	none (no result: Cdc25B inh, PLAP activator, DUSP1 inh, BAP1 block)
Cc1cccc(C)c1NC(=S)NNc1ncc(C(F)(F)F)cc1Cl	PLAP activator 2.1 (no result: HePTP inhibitor, Cdc25B inh, DUSP1 inh, BAP1 block)
CCOc1ccc2c(c1)n(CO)c(=S)n2CO	PLAP activator 2.3
O=C(NCc1ccccn1)c1ccc2c(c1)OCO2	none (no result: Cdc25B inh, PLAP activator, DUSP1 inh, BAP1 block)
O=C(Nc1ccc(-c2nc3ccccc3[nH]2)cc1)c1cccc(Br)c1	HePTP inhibitor 102 (no result: Cdc25B inh, PLAP activator, DUSP1 inh, BAP1 block)
CC(=O)c1sc(Nc2nc3ccc(F)cc3s2)nc1C	PLAP activator 2.3
CCn1c(=O)c2cc(C(=O)N3CCCC3)sc2c2ccccc21	none (not shown: PLAP activator, BAP1 block)
Cc1cccc(N(CC(=O)NC2CCCC2)C(=O)CCCC(=O)Nc2ccccn2)c1	PLAP activator 2
CCOc1ccc(NC(=O)CN(C)CC(=O)Nc2cc(Cl)ccc2C#N)cc1OCC	PLAP activator 2.1 (no result: HePTP inhibitor, Cdc25B inh, DUSP1 inh, BAP1 block)
O=C1NC(=O)N(c2cccc(F)c2)C(=O)/C1=C/c1ccc(I)o1	HePTP inhibitor 53 (no result: Cdc25B inh, PLAP activator, DUSP1 inh, BAP1 block)
COC(=O)c1cn[nH]c1NC(=S)Nc1ccc(Cl)c(Cl)c1	PLAP activator 2.5 (no result: HePTP inhibitor, Cdc25B inh, DUSP1 inh, BAP1 block)
COc1ccc(CN(C(=O)c2ccco2)C2CC(C)N(C)CC2C)cc1 (stereo unspecified)	HePTP inhibitor 102!
CS(=O)(=O)N(Cc1ccc(C(=O)Nc2cccc(C(F)(F)F)c2)cc1)c1ccccc1	none (no result: Cdc25B inh, PLAP activator, DUSP1 inh, BAP1 block)
COc1cc(/C=C2/SC(=S)N(CC(=O)O)C2=O)cc(Cl)c1O	HePTP inhibitor 98 (no result: Cdc25B inh, PLAP activator, DUSP1 inh, BAP1 block)
O=C(COc1cccc(Cl)c1)N/N=C/c1c(Br)cc(Br)c(O)c1Br	none (no result: Cdc25B inh, PLAP activator, DUSP1 inh, BAP1 block)
COc1ccccc1NN=c1c(=O)c2ccccc2c1=O	none (no result: Cdc25B inh, PLAP activator, DUSP1 inh, BAP1 block)
COc1cc(Br)cc(/C=N/NC(=O)COc2cccc(Cl)c2)c1O	HePTP inhibitor 99 (no result: Cdc25B inh, PLAP activator, DUSP1 inh, BAP1 block)
COc1ccc2nc(N3CCC(O)CC3)c(C#N)cc2c1	none
CN(C)c1ccnc2sc(C(=O)Nc3ccccc3)c(N)c12	none (no result: Cdc25B inh, PLAP activator, DUSP1 inh, BAP1 block)
O=C1CCN2C=Nc3cccc4ccc1c2c34	Cdc25B inh 80
Clc1cccc(CSc2nc3ccncc3[nH]2)c1	PLAP activator 2.4 (no result: HePTP inhibitor, Cdc25B inh, DUSP1 inh, BAP1 block)
O=C(C1CN(S(=O)(=O)c2ccccc2)CCN1S(=O)(=O)c1ccccc1)N1CCCCCC1 (stereo unspecified)	HePTP inhibitor 50! (no result: BAP1 block)
O=C(CSc1nnc(Cc2ccccc2)n1-c1ccccc1)NNC(=O)Cc1ccccc1	PLAP activator 2.5 (no result: HePTP inhibitor, Cdc25B inh, DUSP1 inh, BAP1 block)
Cn1ncc(Cl)c1C(=O)N(C(=O)c1c(Cl)cnn1C)c1ccccc1C(F)(F)F	none (no result: Cdc25B inh, PLAP activator, DUSP1 inh, BAP1 block)
Oc1ccc(Br)cc1-c1nnc2ccc3ccccc3n12	none (no result: Cdc25B inh, PLAP activator, DUSP1 inh, BAP1 block)
COc1ccc(C2CC(c3ccccc3)=Nc3ccccc3S2)cc1OC (stereo unspecified)	none (no result: Cdc25B inh, PLAP activator, DUSP1 inh, BAP1 block)
CCOC(=O)C1=C(CSc2n[nH]c(N)n2)NC(=O)NC1C (stereo unspecified)	PLAP activator 2.4
O=C(Nc1ccc2nn(-c3cccc([N+](=O)[O-])c3)nc2c1)c1ccccc1Br	none (no result: Cdc25B inh, PLAP activator, DUSP1 inh, BAP1 block)
COc1ccc(CNc2ccc(Br)cc2C(=O)O)c(OC)c1	HePTP inhibitor 77 (no result: Cdc25B inh, PLAP activator, DUSP1 inh, BAP1 block)
CCOC(=O)CSc1nnnn1-c1cc(OC)c(Cl)cc1OC	Cdc25B inh 51
CC1(C)CC(=O)c2cnn(-c3nc4ccccc4[nH]3)c2C1	PLAP activator 2.1
COc1ccc(NC(=O)CSc2nnc(Cc3ccccc3)o2)c(OC)c1	PLAP activator 2.3
O=C1NC(=S)NC(=O)C1=Cc1ccccc1OS(=O)(=O)c1ccc([N+](=O)[O-])cc1	none (no result: Cdc25B inh, PLAP activator, DUSP1 inh, BAP1 block)
O=C(COc1ccc([N+](=O)[O-])cc1)Nc1ccc(O)cc1C(=O)O	none (no result: Cdc25B inh, PLAP activator, DUSP1 inh)
CCc1nc(N2CCCCC2)c2oc3ccccc3c2n1	none
COC(=O)COc1ccc(/C=C2\C(=O)NC(=S)N(c3ccc(F)cc3)C2=O)cc1OC	none (no result: Cdc25B inh, PLAP activator, DUSP1 inh, BAP1 block)
Cn1c(-c2ccccc2)cnc1SCc1nc2ccccc2c(=O)[nH]1	PLAP activator 2.5
CCOc1cccc(C(=O)Nc2scc(-c3ccc(C)cc3)c2C(=O)OC)c1	none (no result: Cdc25B inh, PLAP activator, DUSP1 inh, BAP1 block)
O=C(NCC1CCCO1)c1c(Cl)cccc1Cl (stereo unspecified)	none (no result: Cdc25B inh, PLAP activator, DUSP1 inh, BAP1 block)
Cc1cccc(C)c1NC(=O)CN(C)CC(=O)Nc1cc(Cl)ccc1C#N	none (no result: HePTP inhibitor, Cdc25B inh, DUSP1 inh, BAP1 block)
CCn1c(-c2ccc3[nH]c(C)c(C)c3c2)n[nH]c1=S	PLAP activator 2.1
Cc1ccc(NC(=O)CCC(=O)NNC(=O)c2cccs2)cc1C	PLAP activator 2 (no result: HePTP inhibitor, Cdc25B inh, DUSP1 inh, BAP1 block)
O=C(Nc1cccc(-c2cn3ccccc3n2)c1)c1cccc(Br)c1	none (no result: Cdc25B inh, PLAP activator, DUSP1 inh, BAP1 block)
O=C(CCn1c2ccccc2c2ccccc21)NNC(=S)Nc1ccccc1	none (no result: Cdc25B inh, PLAP activator, DUSP1 inh, BAP1 block)
CCn1c(-c2cc3ccccc3cc2O)n[nH]c1=S	PLAP activator 2.9 (no result: HePTP inhibitor, Cdc25B inh, DUSP1 inh, BAP1 block)

Assay outcomes deposited in PubChem by several laboratories.
